Screening results: PubChem BioAssay, National Center for Advancing Translational Sciences (NCATS)
HP1b binding inh = HP1-beta chromodomain-methylated histone interaction inhibition. 390,000 tested, 0.56% active. Potency, µM (titrated, usually from 114 µM), for inactives: at the highest dose activity change, negative = inhibition, hits mostly inhibitors. P83916. AlphaScreen HP1-beta / biotin-H3K9me3 peptide binding; also: nearly all actives have a fitted effect of over 70% in size
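Compound inhibition of the preformed complex between 50 nM HP1-beta and 50 nM biotinylated H3K9me3 peptide was read by AlphaScreen. Buffer was PBS pH 7.4 with 0.01% Tween-20. Incubations ran 30 min at room temperature, with 10 ug/mL donor/acceptor beads.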
BAZ2B inh = BAZ2B (human) inhibition | Q9UIF8 | Potency, µM (series often up to 114 µM), inactives show top-dose activity change, negative = inhibition, actives largely listed as inhibitors | AID 504333 | 360,000 tested, 4.4% active | AlphaScreen BAZ2B-H3K14Ac peptide displacement; also: % is scaled to controls: 0 for no effect and ±100 for the full control effect; nearly all actives have a fitted effect of over 60% in size
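AlphaScreen displacement: compounds (up to 110uM) incubated 30 min at room temperature with a preformed 50 nM BAZ2B/50 nM biotinylated H3K14Ac peptide complex in PBS pH 7.4 with Tween-20. Donor and acceptor beads at 10 ug/mL final added, 20 min light-protected before reading.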
L3MBTL1 inh = inhibitors of human L3MBTL1; AlphaScreen L3MBTL1–H3K9me1 peptide binding; AID 485360; 230,000 tested, 0.66% active; Potency, µM (doses to about 57.1 µM), for the others: at the highest dose activity, negative = inhibition, actives largely listed as inhibitors; Q9Y468; also: % is scaled to controls: 0 for no effect and ±100 for the full control effect; nearly all actives have a fitted effect of over 60% in size
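Displacement of a biotinylated histone H3(1-15) peptide monomethylated at Lys9 (75 nM) from L3MBTL1 (50 nM) was measured by AlphaScreen after a 30 min room-temperature compound incubation; cefsulodin titration served as intraplate control.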
G9a inh = inhibitors of human histone lysine methyltransferase G9a; Q96KQ7; 350,000 tested, 8.8% active; Potency, µM (titrated, usually from 102 µM), for the others: at the top dose activity, negative = inhibition, most hits filed as inhibitors; AID 504332; G9a H3K9 monomethylation, AlphaScreen, 2 h; also: % is scaled to controls: 0 for no effect and ±100 for the full control effect; nearly all actives have a fitted effect of over 75% in size
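Quantitative HTS format: methyltransferase activity on a biotin-tagged H3K9 peptide is measured by AlphaScreen, using a rabbit anti-monomethyl-H3K9 antibody with streptavidin donor and anti-IgG acceptor beads. Final levels are 20 nM enzyme, 500 nM peptide, 20 uM SAM; 2 h RT.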
Sfp inh = inhibitors of Bacillus subtilis Sfp phosphopantetheinyl transferase; Potency, µM, inactives show largest response in the series, negative = inhibition, most hits filed as inhibitors; Q9F4F7; 310,000 tested, 3.5% active; AID 1490; Biochemical Sfp PPTase activity, qHTS;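 also: the enzyme is Sfp with the accession as filed and its product quenches rhodamine fluorescence; 0% = enzyme reaction without inhibitor and -100% = no enzyme wells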
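After 15 min at room temperature with compound, 15 nM Sfp received 5 uM rhodamine-CoA plus 12.5 uM BHQ-2-ybbR (50 mM Hepes pH 7.6, 10 mM MgCl2). Rate came from the fluorescence difference over 30 min, ex 525/em 598 nm.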
JMJD2A Tudor = blocks the human JMJD2A Tudor domain | 390,000 tested, 4.4% active | Potency, µM (top dose mostly 114 µM), for inactives: top-dose activity change, negative = inhibition, hits mostly inhibitors | AlphaScreen JMJD2A-Tudor / H3K4me3 peptide binding | O75164; also: % is scaled to controls: 0 for no effect and ±100 for the full control effect; nearly all actives have a fitted effect of over 50% in size
* = called active by the depositor; u = inconclusive; x = not tested or not shown; ! = not active in a repeat; [ ] = remark or other dose. Most compounds without a hit are left out; they make up all but 12% or so of the library. Calls follow the shape of the dose curve; as a rule, active = well fitted curve in the direction sought with a large enough effect; inconclusive = small, poorly fitted or top-dose-only effect, or another doubt; inactive = no such curve, though single readings can be large; an effect the other way counts as inactive or inconclusive. Potency is read from the fitted curve at half-maximal effect.

SMILES	HP1b binding inh	BAZ2B inh	L3MBTL1 inh	G9a inh	Sfp inh	JMJD2A Tudor
CCCn1c(N/N=C(C)\C=C\c2ccccc2)nc2c1c(=O)[nH]c(=O)n2C	x	-20.9%	-2.0%	u	39.8µM*	x
Clc1ccc2c(c1)C(C1=NCCN1)c1ccccc1CS2 (centres undefined)	31.7%	3.3%	8.1%	5.6%[59 µM]	28.4%	-7.5%
O=C(Nc1cc(Cl)ccc1Cl)c1noc2c1CCCC2	54.7%	5.9%	x	27.6%[12.7 µM]	7.4%	-2.8%
CC1(C)CC(=O)C2=C(C1)NC1=C(C(=O)c3ccccc31)C2c1ccccc1 (centres undefined)	50.1µM*	31.6µM*	u	20µM*	-0.3%	39.8µM*
Cc1cc(C)cc(N2CC(c3nc(-c4cccc(Cl)c4)no3)CC2=O)c1 (centres undefined)	57.7%	1.8%	x	38.8%[59 µM]	x	14.3%
COc1cccc(C(Nc2ccccn2)c2oc(CO)cc(=O)c2O)c1 (centres undefined)	u	79.4µM*	x	1.26µM*	4.47µM*	44.7µM*
Cc1ccc2c(c1)/C(=N/N1C(=O)c3ccccc3C1=O)C(=O)N2	12.7%	0.3%	8.2%	-11.8%[59 µM]	2.0%	-3.7%
Cc1ccc(CN(C)C2CCN(C)CC2)cc1	1.4%	-5.5%	-10.2%	x	6.3%	u
CCCCC(=O)NC(c1ccc(Cl)cc1Cl)c1ccc2cccnc2c1O (centres undefined)	27.8%	u	1.5%	x	16.3%	u
COc1ccc(CCNC(=O)COC(=O)c2ccco2)cc1OC	29.3%	8.7%	6.6%	-4.2%	1.4%	-3.0%
C[N+]1(CC(=O)OCCCc2ccccc2)CCOCC1	19.8%	44.7µM*	0.6%	70.8µM*	-0.9%	50.1µM*
CSC1=C(C#N)C(c2ccncc2)C(C(=O)Nc2ccccc2)=C(C)N1 (centres undefined)	47.3%	-13.6%	5.4%	25.1µM*	15.5%	0.0%
CCOC(=O)c1ccc(N2CCN(c3cc(C)ccc3C)CC2)c(NC(=O)Nc2ccccc2)c1	41.6%	-0.9%	x	-2.9%[59 µM]	x	-17.1%
CCOC(=O)C1CCN(S(=O)(=O)c2ccc(-c3nc4ccccc4s3)s2)CC1	39.5%	-34.2%	-10.6%	35.5µM*	0.3%	-22.6%
CCOc1ccc(-n2ccnc(SCC(=O)Nc3ccc(OC)cc3OC)c2=O)cc1	-14.5%	u	-9.3%	35.5µM*	x	u
CCOc1ccc(N=C2NC(=O)C(CC(=O)O)S2)cc1 (centres undefined)	24.3%	-6.0%	7.3%	30.9%[12.7 µM]	3.8%	5.4%
Nc1ccccc1C(=O)CC(N)C(=O)O (centres undefined)	x	x	x	x	100µM*!	x
N#Cc1c(N)sc(=S)c2c1CCCC2	u	39.8µM*	-4.0%	7.08µM*	31.6µM*	u
COc1cc(C(=O)NCCc2ccc(S(N)(=O)=O)cc2)cc(OC)c1OC	18.6%	2.7%	-3.9%	-46.9%	7.6%	-17.6%
Cc1cc(F)ccc1NC(=O)CS(=O)(=O)c1cccc2nsnc12	37.0%	3.7%	x	9.3%[59 µM]	x	-24.7%
Cc1ccc(S(=O)(=O)N(CC(O)Cn2c3ccccc3c3ccccc32)c2cccc(C(N)=O)c2)cc1 (centres undefined)	-0.2%	-18.1%	x	-47.4%[59 µM]	x	u
Cc1ccccc1NCc1nc2ccccc2n1CCOc1ccccc1	10.6%	-35.5%	x	u	x	-35.8%
CN(C)CC(C(=O)c1ccccc1)c1ccccc1 (centres undefined)	58.0%	10.7%	13.6%	-6.4%[12.7 µM]	-13.8%	5.4%
COc1ccc(Cn2c(C(=O)O)c(CNCCc3cccs3)c3ccc(C)cc32)cc1	-4.1%	-36.8%	x	-34.8%[59 µM]	x	-33.1%
COc1cc([N+](=O)[O-])cc(/C=N/NC(=O)Cn2nc(C)cc2C)c1O	23.3%	70.8µM*	u	-14.2%	-7.2%	79.4µM*
SMILES	HP1b binding inh	BAZ2B inh	L3MBTL1 inh	G9a inh	Sfp inh	JMJD2A Tudor
O=C1N=C(N2CCCC2C(=O)O)S/C1=C\c1ccco1 (centres undefined)	u	79.4µM*	x	25.1µM*	-26.4%	u
O=C(O)CN(CC(=O)O)CC(=O)O	46.0%	x	x	x	x	31.6µM*
Cn1c(=O)c2[nH]c(CN3CCN(Cc4ccccc4)CC3)nc2n(C)c1=O	9.4%	-5.4%	x	u	-5.8%	8.91µM*
COc1ccc(Nc2nn3c(=O)c4cc5c(cc4nc3s2)OCO5)c(OC)c1	50.8%	6.8%	x	-4.7%[59 µM]	x	-29.0%
CCOc1ccc(CN2CCNC(=O)C2CC(=O)NCc2ccccn2)cc1 (centres undefined)	42.3%	-2.5%	-4.3%	u	10.1%	-2.7%
Cc1ncsc1CCOC(=O)c1cccnc1	16.5%	50.1µM*	12.0%	u	-0.4%	u
CC1=C(C(=O)OCc2ccccc2)C(c2ccc(Cl)cc2Cl)NC(=O)N1CCCC(=O)O (centres undefined)	65.6%	-39.0%	u	56.2µM*	u	-20.7%
COc1ccc(N2C(=O)CS/C2=C\[N+](=O)[O-])cc1	8.2%	u	-4.8%	u	-24.9%	-18.0%
Cc1ccc(S(=O)(=O)Nc2c(C(=O)O)[nH]c3ccccc23)c(C)c1	u	u	x	u	17.9%	56.2µM*
COc1cc(CNc2nc3c(C)cc(C)cc3s2)ccc1O	-18.0%	50.1µM*	x	44.7µM*	-6.4%	u
COc1ccc2c(c1)-c1nc(NC(=O)c3cc(Cl)ccc3OC)sc1CC2	21.2%	-9.7%	x	20µM*	x	-18.2%
Fc1cccc(NC(=S)N2CCn3cccc3C2c2cccnc2)c1 (centres undefined)	-5.1%	u	x	50.1µM*	2.3%	-32.2%
COc1ccccc1CNC(=O)CSCc1nc(-c2ccc(OC)c(OC)c2)oc1C	20.1%	u	x	u	x	-13.5%
Cc1ccnc(NC(c2ccsc2)c2ccc3ccc(C)nc3c2O)c1 (centres undefined)	u	u	-25.0%	-151.7%[59 µM]	u	u
CC(/C=N\N1CCN(c2ccc(Cl)cc2)CC1)=C\c1ccccc1	31.7%	4.6%	1.4%	-48.0%	5.1%	-31.1%
Cc1cccc(N(C)C(=O)C(Cc2ccccc2)NS(=O)(=O)c2cccc3nsnc23)c1 (centres undefined)	-2.3%	x	x	-32.0%[59 µM]	x	u
Cc1ccc(OCC(O)Cn2c3ccccc3c3ccccc32)cc1 (centres undefined)	63.6%	2.7%	9.8%	71.5%	5.6%	16.6%
Cc1ccc(NC(=O)C2CCN(S(=O)(=O)c3ccc4[nH]c5c(c4c3)CCCCC5)CC2)cc1	27.3%	-13.9%	x	-36.5%[59 µM]	x	-22.1%
CCC(c1nnnn1C1CCCC1)N1CCN(c2ccccc2F)CC1 (centres undefined)	41.6%	-28.5%	x	-36.1%[12.7 µM]	-4.3%	-5.0%
COc1ccccc1OCCOCCOc1ccc(C)cc1Br	244.2%	139.9%	45.3%	142.2%[59 µM]	-5.8%	103.5%
COc1ccc(C(=O)Nc2cc3c(cc2N2CCOCC2)n(C)c(=O)n3C)cc1OC	36.9%	u	x	26.8%	21.9%	-19.5%
